Assay outcomes as filed in PubChem BioAssay.
Rows were chosen to be rich in hits. Some 1.1% of all compounds tested hit in one or more screens of this group.
hERG WT inh – qHTS for Inhibitors of KCHN2 3.1: Wildtype qHTS; Voltage-gated inwardly rectifying potassium channel KCNH2 (Homo sapiens), Q12809; U2OS, BacMam KCNH2, thallium flux FluxOr; active compounds read low; activity change, % at 1.84 µM; 340,000 tested, 0.37% active; AID 720551, 2013;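 active = maximum activity change below -70%; inconclusive = maximum activity change between -70% and -50%; inactive = maximum activity change above -50%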
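U2OS cells were transduced with wild-type KCNH2 virus (2.03 x 10^8 / mL) for 4 h at room temperature, then cultured overnight at 37 C. Thallium flux was read with FluxOr dye. Rate constants were normalized to DMSO controls.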
KCNH2 3.1 inh – qHTS for Inhibitors of KCHN2 3.1: Mutant qHTS; activity change, % (tested at about 1.8 µM); Potassium voltage-gated channel subfamily H member 2, brain isoform KCNH2 3.1 (human); U2OS KCNH2 3.1, thallium flux FluxOr; active compounds read low; 340,000 tested, 0.95% active;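 active = maximum activity change below -70%; inconclusive = maximum activity change from -70% to -50%; inactive = maximum activity change above -50%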;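 note: thallium influx rate constant from kinetic fluorescence after stimulation buffer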
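Channel expression came from 3.1 mutant virus (1.77 x 10^8 /mL) applied to suspended U2OS cells for 4 h. Flux was tracked with FluxOr dye plus Red40 quencher, and kinetic rate constants normalized to controls.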
Menin-MLL TR inh – qHTS Assay for Inhibitors Targeting the Menin-MLL Interaction in MLL Related Leukemias: Competition With Texas Red Labeled MLL-derived Mutant Peptide. Menin + Texas Red MLL mutant peptide, fluorescence polarization. Potency, µM (highest dose often 61.6 µM), usual class: inhibitors. 270,000 tested, 0.23% active. AID 1768, 2009; active = well fitted inhibition curve with a large enough effect in the polarisation, with a control signal flat, not every such curve was filed as active; inconclusive = small, poorly fitted or top-dose-only effect, or effect the other way, or a change in a side signal; inactive = no such curve, though single readings can be large or run the other way; the % refers to the polarisation
Target sequence (O00255 whole entry, looked up): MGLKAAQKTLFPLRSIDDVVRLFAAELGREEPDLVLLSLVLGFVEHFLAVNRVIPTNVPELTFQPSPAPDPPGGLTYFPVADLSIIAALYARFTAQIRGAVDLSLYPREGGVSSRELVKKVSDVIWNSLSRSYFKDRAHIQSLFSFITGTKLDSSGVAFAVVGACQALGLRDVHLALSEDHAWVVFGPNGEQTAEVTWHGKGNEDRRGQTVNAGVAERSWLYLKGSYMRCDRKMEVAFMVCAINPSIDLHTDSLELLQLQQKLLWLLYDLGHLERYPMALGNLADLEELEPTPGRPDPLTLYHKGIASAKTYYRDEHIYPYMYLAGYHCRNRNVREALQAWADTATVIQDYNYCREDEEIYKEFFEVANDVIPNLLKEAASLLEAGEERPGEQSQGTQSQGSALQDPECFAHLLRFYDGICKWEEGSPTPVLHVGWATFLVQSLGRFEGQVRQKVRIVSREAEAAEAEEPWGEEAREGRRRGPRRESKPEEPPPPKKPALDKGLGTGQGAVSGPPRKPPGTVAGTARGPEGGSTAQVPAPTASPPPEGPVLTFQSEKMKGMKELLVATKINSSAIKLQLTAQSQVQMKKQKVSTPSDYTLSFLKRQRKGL
Menin MLL FP FL – qHTS Assay for Inhibitors Targeting the Menin-MLL Interaction in MLL Related Leukemias: Competition With Fluorescein Labeled MLL-derived Peptide; FP activity change, % at 61.4 µM; 290,000 tested, under 10 active; Fluorescence polarization, fluorescein-MLL peptide displacement from menin; active = well fitted curve in the direction sought with a large enough effect in the polarisation, not every such curve was filed as active; inconclusive = small, poorly fitted or top-dose-only effect, or effect the other way, or a change in a side signal; inactive = no such curve, though single readings can be large or run the other way; the % refers to the polarisation
MLL CXXC-DNA inh – qHTS Fluorescence Polarization Assay for Inhibitors of MLL CXXC domain - DNA interaction; Histone-lysine N-methyltransferase 2A (Homo sapiens), Q03164; MLL-CXXC / FITC-HOXA9 DNA fluorescence polarization; Potency, µM (highest dose often 115 µM), usual class: inhibitors; 290,000 tested, 0.037% active; AID 2662, 2010; active = well fitted inhibition curve with a large enough effect in the polarisation, with a control signal flat, not every such curve was filed as active; inconclusive = small, poorly fitted or top-dose-only effect, or effect the other way, or a change in a side signal; inactive = no such curve, though single readings can be large or run the other way; the % refers to the polarisation
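Fluorescence polarization: 7 uM MLL-CXXC (stock) preincubated 5 min with compounds, then 50 nM fluorescein-HOX-A9 DNA (stock) added; 30 min ambient. Buffer 50 mM Tris-HCl pH 7.5, 50 mM NaCl, 1 mM DTT, 0.05% BSA.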
Large screens that a line does not name were inactive.

CCc1cc2cc(C)cc(C)c2[nH]c1=S	KCNH2 3.1 inh -96, MLL CXXC-DNA inh inconclusive
O=c1[nH]c(COc2ccccc2)nc2ccccc12	none
CC(C)CN(C[C@@H](O)[C@H](Cc1ccccc1)NC(=O)O[C@H]1CO[C@H]2OCC[C@H]21)S(=O)(=O)c1ccc(N)cc1	none (no result: hERG WT inh, KCNH2 3.1 inh)
CN1CCN(c2ccc(C(=O)c3ccc(Br)cc3)cc2[N+](=O)[O-])CC1	KCNH2 3.1 inh -81
N=c1c(C(=O)NCc2ccc3c(c2)OCO3)cc2c(=O)n3ccccc3nc2n1CC1CCCO1 (stereo not drawn)	none
CCCCN(CCCC)CCCNC(=O)C12CN(Cc3ccccc3)CC1C(c1cccc([N+](=O)[O-])c1)=NO2 (stereo not drawn)	hERG WT inh -76, KCNH2 3.1 inh -87
Cc1ccc(C(=O)N/C(=C\c2ccc([N+](=O)[O-])cc2)C(=O)NCCc2ccccc2)cc1	KCNH2 3.1 inh -96
O=C(NC1CCCCC1)N1CCC(c2nc3ccccc3[nH]2)CC1	none
O=c1c(-c2ccc(F)cc2)nc2cnc(N3CCNCC3)nc2n1C1CC1	none (no result: hERG WT inh, KCNH2 3.1 inh, MLL CXXC-DNA inh)
COC(=O)c1cn(CC(=O)N2CCCCCC2)c2ccccc12	none
CCN(Cc1ccccc1)C(=O)C1CCN(Cc2ccc(SC)cc2)CC1	hERG WT inh -114, KCNH2 3.1 inh -94
Cc1ccc(S(=O)(=O)N2CCCCC2)cc1	none
COCCn1c(=O)cnc2cnc(N3CCN(C)CC3)nc21	Menin-MLL TR inh 35µM (no result: hERG WT inh, KCNH2 3.1 inh, MLL CXXC-DNA inh)
CCOC(=O)[C@@H](N)CS	none (no result: hERG WT inh, KCNH2 3.1 inh)
CCN(CCn1cccn1)C(=O)CCc1nnc(C2(c3ccc(Cl)cc3)CCC2)o1	hERG WT inh -137, KCNH2 3.1 inh -194
O=C(Cc1ccc(Br)cc1)OCC(=O)c1ccc[nH]1	none (no result: Menin-MLL TR inh, Menin MLL FP FL, MLL CXXC-DNA inh)
COc1ccc(C)cc1S(=O)(=O)N1CCCC(C(=O)N2CCN(c3ccccc3F)CC2)C1 (stereo not drawn)	Menin-MLL TR inh inconclusive, MLL CXXC-DNA inh inconclusive
Cn1c(-c2ccc3c(c2)OCO3)cnc1N	KCNH2 3.1 inh -75, MLL CXXC-DNA inh inconclusive
CCC(Cc1c(I)cc(I)c(O)c1I)C(=O)O (stereo not drawn)	none (no result: hERG WT inh, KCNH2 3.1 inh)
CCOC(=O)C1(Cc2ccccc2)CCCN(CCCn2cccn2)C1 (stereo not drawn)	none
C[C@@H]1CN([C@H](C)CO)C(=O)CCCn2nncc2CO[C@@H]1CN(C)C(=O)Nc1cccc2ccccc12	hERG WT inh -77 (no result: Menin-MLL TR inh, Menin MLL FP FL, MLL CXXC-DNA inh)
OCCN1C2=NCCCN2c2ccccc21	none
CC(C(=O)Nc1ccc2c(c1)OCCO2)N(C)CC(=O)Nc1ccccc1Br (stereo not drawn)	none (no result: Menin-MLL TR inh, Menin MLL FP FL, MLL CXXC-DNA inh)
S=c1nc(COc2ccccc2)[nH]c2ccccc12	hERG WT inh -91, Menin-MLL TR inh inconclusive
CCOc1ccc(NC(=O)CN2CCN(CC(=O)Nc3ccc(F)c(F)c3)CC2)cc1	hERG WT inh -117.3, KCNH2 3.1 inh -92.9
COc1ccccc1NC(=O)C(C)OC(=O)CSCC(=O)Nc1cc(C)on1 (stereo not drawn)	none (no result: Menin-MLL TR inh, Menin MLL FP FL, MLL CXXC-DNA inh)
C/C=C/C(=O)Nc1cccc(C2=NOC3(C2)C[C@@H](C(N)=O)N(C(=O)c2cc([N+](=O)[O-])cc([N+](=O)[O-])c2C)C3)c1 (stereo partly drawn)	KCNH2 3.1 inh -84.3 (no result: Menin-MLL TR inh)
Cc1cccc(OCC(=O)Nc2ccc3c(c2)nc(CCN2CCCCC2)n3C)c1	KCNH2 3.1 inh -77.1
CCC(C)n1c(S(=O)(=O)O)nc2ccccc21 (stereo not drawn)	hERG WT inh -184
O=C(NCc1ccccc1)c1cccc(NC(=O)C2CCCC2)c1	none (no result: Menin-MLL TR inh, Menin MLL FP FL, MLL CXXC-DNA inh)
CC1=CC(C)(C)NC(=S)N1c1ccc(C)cc1C	hERG WT inh -101
Cc1cccc(-c2cc3nc4c(c(N5CCOCC5)n3n2)CCCC4)c1	none
COc1cccc(C(=O)CN2C3=NCCCN3c3ccccc32)c1	KCNH2 3.1 inh -93
COc1ccc(CCNC(=O)c2cccc(S(=O)(=O)N3CCc4ccccc4C3)c2)cc1	none (no result: Menin-MLL TR inh, Menin MLL FP FL, MLL CXXC-DNA inh)
